# Active and inactive are the calls of the source.
# Tests used:
# [1] = tested on: Plasmodium falciparum Sir2 (PF13_0152, Sir2A); assay: pfSir2 binders on small-molecule microarrays, primary screen, biochemical, small-molecule microarray, 635 nm fluorescence (AID 1098); conditions: small-molecule microarray binding, fluorescence 635 nm; higher = more signal;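 further: score merges spot fluorescence intensity with its signal-to-noise ratio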
# [2] = small-molecule microarray binders of probe aDKK1, primary screen, biochemical, biotinylated probe, 635/667 nm fluorescence (AID 1099); conditions: higher = more signal;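 further: score merges 667nm spot fluorescence with signal to noise across triplicate slides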
# [3] = small-molecule microarray binders of probe aCHRDL2, primary screen, biochemical, biotinylated probe, 635/667 nm fluorescence (AID 1100); conditions: higher = more signal
# [4] = splicing luciferase reporter signal modulators, primary screen, spliceosome inhibition project, cell-based, HEK293, splice +/- reporter (AID 1101); conditions: luminescence, 24 h, higher = more signal, called active from +8 up or from −8 down;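 further: HEK293 cells carrying a splicing-competent luciferase reporter gene; test concentration not given here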
# [5] = target: Fibroblast growth factor 10 (Homo sapiens) (UniProt O15520); assay: FGF10 binders on small-molecule microarrays, primary screen, biochemical, small-molecule microarray, 635 nm fluorescence (AID 1102); conditions: FGF10 binding, fluorescence 635 nm, higher = more signal
# Chain of Fibroblast growth factor 10 (Homo sapiens) (O15520 whole entry, looked up): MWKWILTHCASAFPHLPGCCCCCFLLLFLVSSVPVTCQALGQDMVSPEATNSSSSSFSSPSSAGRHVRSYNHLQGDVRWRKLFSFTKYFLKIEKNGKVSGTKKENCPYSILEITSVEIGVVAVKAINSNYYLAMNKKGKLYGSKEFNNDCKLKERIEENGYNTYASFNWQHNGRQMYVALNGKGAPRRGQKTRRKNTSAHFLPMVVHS
# [6] = tested on: glycogen synthase kinase-3 (GSK3A per assay name; protocol says GSK3B); assay: GSK3 binders on small-molecule microarrays, primary screen, biochemical, small-molecule microarray, 635 nm fluorescence, GSK3A (AID 1103); conditions: small-molecule microarray binding, fluorescence 635 nm; higher = more signal; further: the record names both GSK3A and GSK3B
# [7] = target: Epidermal growth factor receptor (Homo sapiens) (UniProt P00533); assay: EGFR binders on small-molecule microarrays, primary screen, biochemical, small-molecule microarray, 635 nm fluorescence (AID 1104); conditions: EGFR binding, higher = more signal;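 further: score merges 667 nm emission intensity with spot signal to noise over triplicate slides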
# Chain of Epidermal growth factor receptor (Homo sapiens) (P00533 whole entry, looked up): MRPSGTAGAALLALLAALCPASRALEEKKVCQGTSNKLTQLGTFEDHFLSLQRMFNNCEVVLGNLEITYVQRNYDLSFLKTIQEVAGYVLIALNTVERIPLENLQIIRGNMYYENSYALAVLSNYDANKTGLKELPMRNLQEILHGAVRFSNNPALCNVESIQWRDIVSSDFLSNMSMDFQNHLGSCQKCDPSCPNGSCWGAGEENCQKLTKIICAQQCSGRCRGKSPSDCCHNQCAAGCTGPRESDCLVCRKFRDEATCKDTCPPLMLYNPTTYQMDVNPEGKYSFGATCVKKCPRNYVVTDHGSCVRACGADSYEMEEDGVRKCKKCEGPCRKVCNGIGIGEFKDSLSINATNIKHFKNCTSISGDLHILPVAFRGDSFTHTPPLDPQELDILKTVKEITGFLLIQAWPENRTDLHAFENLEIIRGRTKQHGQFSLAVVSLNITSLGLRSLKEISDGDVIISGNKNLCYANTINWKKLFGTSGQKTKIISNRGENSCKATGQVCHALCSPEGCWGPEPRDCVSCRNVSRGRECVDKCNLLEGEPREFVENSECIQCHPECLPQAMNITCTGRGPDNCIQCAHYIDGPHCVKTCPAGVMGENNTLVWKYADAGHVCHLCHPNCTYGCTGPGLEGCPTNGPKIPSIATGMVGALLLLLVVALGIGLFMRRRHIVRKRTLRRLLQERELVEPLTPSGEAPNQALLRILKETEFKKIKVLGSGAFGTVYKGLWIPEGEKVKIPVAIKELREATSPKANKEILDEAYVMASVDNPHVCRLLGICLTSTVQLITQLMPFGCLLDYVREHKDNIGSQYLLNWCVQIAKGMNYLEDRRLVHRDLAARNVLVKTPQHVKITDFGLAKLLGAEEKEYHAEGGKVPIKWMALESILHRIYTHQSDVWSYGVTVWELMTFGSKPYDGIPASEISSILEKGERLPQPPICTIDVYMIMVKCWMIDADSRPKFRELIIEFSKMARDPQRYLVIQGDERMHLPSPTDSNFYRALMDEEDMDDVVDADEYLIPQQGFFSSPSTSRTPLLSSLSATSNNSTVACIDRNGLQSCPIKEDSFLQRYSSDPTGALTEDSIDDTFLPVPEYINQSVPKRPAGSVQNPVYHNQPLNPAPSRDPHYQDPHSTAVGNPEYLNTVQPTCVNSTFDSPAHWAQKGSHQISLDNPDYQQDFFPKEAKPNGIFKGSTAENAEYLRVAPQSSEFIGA
# [8] = target: Follistatin-related protein 3 (Homo sapiens) (UniProt O95633); assay: FSTL3 binders on small-molecule microarrays, primary screen, biochemical, small-molecule microarray, 635 nm fluorescence (AID 1105); conditions: FSTL3 binding, higher = more signal;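 further: score merges emission near 667 nm and signal to noise per printed spot across three slides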
# Chain of Follistatin-related protein 3 (Homo sapiens) (O95633 whole entry, looked up): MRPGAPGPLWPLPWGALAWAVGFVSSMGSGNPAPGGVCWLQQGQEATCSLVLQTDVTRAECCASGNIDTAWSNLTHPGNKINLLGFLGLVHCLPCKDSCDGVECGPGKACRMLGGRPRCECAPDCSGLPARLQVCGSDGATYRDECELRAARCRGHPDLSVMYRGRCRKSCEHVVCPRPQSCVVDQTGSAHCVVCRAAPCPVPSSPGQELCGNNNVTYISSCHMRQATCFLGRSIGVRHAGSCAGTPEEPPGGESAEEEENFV
# [9] = target: Dickkopf-related protein 1 (Homo sapiens) (UniProt O94907); assay: DKK1 binders on small-molecule microarrays, primary screen, biochemical, small-molecule microarray, 635 nm fluorescence scan (AID 1106); conditions: DKK1 binding, higher = more signal;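 further: score merges emission near 667 nm with signal to noise over three replicate slides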
# Chain of Dickkopf-related protein 1 (Homo sapiens) (O94907 whole entry, looked up): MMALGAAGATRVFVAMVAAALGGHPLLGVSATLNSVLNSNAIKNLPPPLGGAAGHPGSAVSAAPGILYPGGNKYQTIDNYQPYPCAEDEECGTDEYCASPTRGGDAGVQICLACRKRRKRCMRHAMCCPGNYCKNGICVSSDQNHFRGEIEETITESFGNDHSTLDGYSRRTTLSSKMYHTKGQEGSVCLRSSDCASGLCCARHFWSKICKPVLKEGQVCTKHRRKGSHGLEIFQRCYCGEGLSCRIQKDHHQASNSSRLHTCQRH
# [10] = tested on: Inhibin beta A chain (activin A); assay: INHBA (activin A) binders on microarrays, primary screen, biochemical, small-molecule microarray, 635 nm fluorescence scan (AID 1107); conditions: small-molecule microarray binding, higher = more signal;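 further: mouse activin A protein probed at 4.33 µg/mL on printed slides; score merges bound-protein fluorescence near 667 nm with spot signal-to-noise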
# [11] = tested on: Human papillomavirus type 1a protein E7 (residues 44-93); assay: HPV1a E7 fragment binders on microarrays, primary screen, biochemical, small-molecule microarray, residues 44-93, 635 nm fluorescence (AID 1108); conditions: small-molecule microarray binding, fluorescence 635 nm; higher = more signal;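 further: E7 fragment applied at 1 µg/mL in TBST for 1 h at 4 C; score combines spot fluorescence with its signal to noise ratio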
# [12] = modulators of HCV replicon luciferase signal, primary screen, HCV replication inhibitor project, Huh7 cells, luciferase reporter (AID 1109); conditions: 48 h, higher = more signal;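 further: huh7 hepatoma cells harbouring a luciferase neomycin HCV replicon reporter; luciferase luminescence as measure of HCV replicon replication; test concentration not given here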
# [13] = target: Left-right determination factor 2 (Homo sapiens) (UniProt O00292); assay: LEFTY2 binders on small-molecule microarrays, primary screen, biochemical, small-molecule microarray, 635 nm fluorescence scan (AID 1110); conditions: LEFTY2 binding, higher = more signal
# Chain of Left-right determination factor 2 (Homo sapiens) (O00292 whole entry, looked up): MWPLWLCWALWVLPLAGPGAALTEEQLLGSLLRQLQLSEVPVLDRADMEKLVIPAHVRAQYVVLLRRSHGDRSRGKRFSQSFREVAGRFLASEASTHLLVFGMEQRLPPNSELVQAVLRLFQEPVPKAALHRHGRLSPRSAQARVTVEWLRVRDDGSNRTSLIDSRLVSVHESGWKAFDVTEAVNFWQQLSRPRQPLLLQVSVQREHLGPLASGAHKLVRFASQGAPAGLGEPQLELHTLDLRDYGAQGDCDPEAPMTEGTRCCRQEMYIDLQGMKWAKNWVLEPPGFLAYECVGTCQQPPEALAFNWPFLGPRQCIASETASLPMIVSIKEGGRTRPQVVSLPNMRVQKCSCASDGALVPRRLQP
# [14] = target: Calmodulin-1 (Homo sapiens) (UniProt P0DP23); assay: CALM1 binders on microarrays, EGTA buffer, profiling panel, biochemical, small-molecule microarray, Cy5-labelled CALM1 (AID 1111); conditions: Cy5-CALM1 binding fluorescence, higher = more signal;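 further: labelled calmodulin applied in Tris saline Tween buffer holding calcium plus EGTA and DTT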
# [15] = target: Calmodulin-1 (Homo sapiens) (UniProt P0DP23); assay: calcium-bound CALM1 binders on microarrays, profiling panel, artefact control for SMM control-protein annotation, biochemical, small-molecule microarray, Cy5-labelled CALM1, plus calcium (AID 1112); conditions: Cy5-CALM1 binding fluorescence, higher = more signal;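 further: score merges spot fluorescence with signal to noise from triplicate slides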
# [16] = small-molecule microarray binders of probe aWnt5a, primary screen, biochemical, biotinylated probe, 635/667 nm fluorescence (AID 1113); conditions: higher = more signal;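 further: score merges 667 nm fluorescence intensity with signal-to-noise per printed feature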
# [17] = small-molecule microarray binders of probe aShh, primary screen, biochemical, biotinylated probe, 635/667 nm fluorescence (AID 1114); conditions: higher = more signal;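 further: probe is biotin-labelled aShh protein from a stem cell growth factor screen; measures binding of labelled protein to compounds printed on the slide; score merges feature fluorescence at 667 nm with signal-to-noise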
# [18] = small-molecule microarray binders of probe aNog, primary screen, biochemical, biotinylated probe, 635/667 nm fluorescence (AID 1115); conditions: higher = more signal;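 further: probe is biotinylated aNog protein used at 0.15 µg/mL for 1 h at 4 C; z-score combines 667 nm fluorescence of each spot with its signal to noise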
# [19] = target: Torsin-1A-interacting protein 1 (Homo sapiens) (UniProt Q5JTV8); assay: LAP1 binders from COS7 cell lysate, primary screen, small-molecule microarray, 635/667 nm fluorescence (AID 1116); conditions: COS7-hLAP1 lysate binding, 635 nm fluorescence, higher = more signal
# Chain of Torsin-1A-interacting protein 1 (Homo sapiens) (Q5JTV8 whole entry, looked up): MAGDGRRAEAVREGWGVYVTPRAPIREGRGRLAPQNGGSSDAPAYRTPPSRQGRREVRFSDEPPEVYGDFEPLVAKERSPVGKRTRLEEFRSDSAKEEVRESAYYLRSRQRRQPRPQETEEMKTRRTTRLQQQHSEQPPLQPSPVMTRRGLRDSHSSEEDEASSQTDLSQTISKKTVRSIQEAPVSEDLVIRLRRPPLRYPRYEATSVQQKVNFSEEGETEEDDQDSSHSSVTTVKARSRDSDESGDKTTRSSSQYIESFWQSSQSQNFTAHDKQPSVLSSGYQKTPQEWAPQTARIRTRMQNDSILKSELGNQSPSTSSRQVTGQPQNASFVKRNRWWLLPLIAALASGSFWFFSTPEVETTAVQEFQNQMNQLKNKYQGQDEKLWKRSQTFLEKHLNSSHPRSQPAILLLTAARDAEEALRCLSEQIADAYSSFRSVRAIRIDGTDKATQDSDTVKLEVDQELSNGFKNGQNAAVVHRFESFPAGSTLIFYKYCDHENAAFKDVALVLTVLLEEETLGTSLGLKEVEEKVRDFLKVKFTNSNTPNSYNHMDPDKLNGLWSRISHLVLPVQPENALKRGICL
# [20] = target: Alpha-bungarotoxin (Bungarus multicinctus) (UniProt P60615); assay: alpha-bungarotoxin binders on microarray, profiling panel, artefact control for SMM control protein annotation, biochemical, small-molecule microarray, Alexa647 label, 635/667 nm fluorescence (AID 1117); conditions: alpha-BTX-A647 binding fluorescence, higher = more signal
# Chain of Alpha-bungarotoxin (Bungarus multicinctus) (P60615 whole entry, looked up): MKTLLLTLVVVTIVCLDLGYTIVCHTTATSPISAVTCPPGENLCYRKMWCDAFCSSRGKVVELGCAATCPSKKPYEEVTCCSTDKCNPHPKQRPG
Compound,composite z-score [1],composite z-score [2],composite z-score [3],z-score [4],composite z-score [5],composite z-score [6],composite z-score [7],composite z-score [8],composite z-score [9],composite z-score [10],composite z-score [11],z-score [12],composite z-score [13],composite z-score [14],composite z-score [15],composite z-score [16],composite z-score [17],composite z-score [18],composite z-score [19],composite z-score [20]
CO[C@H]1COC(=O)CC=C[C@@H](C)[C@H](OC)COC(=O)CCC[C@@H]1C,0.786,-0.175,-0.791,-1.16 (inactive),0.254,0.274,0.487,0.633,1.19,1.25,-1.16,-1.3,0.797,-1.03,-1.29,-0.0751,-0.0709,-0.238,0.389,-0.069
CCOC(=O)[C@H](CC(C)C)NC(=O)CCC1CC(OC(=O)NCc2cccc3ccccc23)CC2(CCCC(COC(=O)NCCc3ccc(Cl)cc3)O2)O1 (stereo not given in full),0.409,-0.0738,-0.406,-1.18 (inactive),0.365,0.355,0.681,0.726,0.323,-0.293,0.529,-0.707,0.486,0.0203,-0.117,-0.191,-0.473,-0.114,0.161,0.557
CC[C@@H](c1ccccc1)n1c(=O)n2n(c1=O)[C@H]1[C@H](O)[C@@H]3O[C@@H]3C(=O)[C@H]1CC2,1.23,-0.245,-0.717,0.797 (inactive),0.427,0.417,0.489,0.32,0.466,0.384,0.225,-4.01,0.497,-0.202,-0.246,-0.101,-0.0474,-0.209,-0.113,0.414
O=C1C=C[C@@H](O)[C@@H]2[C@@H]3C(=O)N(c4ccc(F)cc4F)C(=O)[C@@H]3CC[C@@H]12,0.519,-0.241,-0.43,-1.21 (inactive),0.925,0.39,0.462,0.39,0.664,-1.12,0.229,-0.578,0.237,0.269,-0.282,-0.0405,-0.153,-0.252,0.804,0.0764
COc1cccc([C@H]2Oc3ccc(OC)cc3C(=NOC[C@@H](O)[C@H]3O[C@@H]4OC(C)(C)O[C@@H]4[C@H]3O)[C@@H]2O)c1,0.0732,-0.389,-0.511,-0.106 (inactive),0.654,0.315,0.35,0.492,0.548,-0.326,0.0743,4.33,0.583,-0.284,-0.273,-0.139,-0.304,-0.409,0.64,-0.106
CC(C)=CCCC(C)=CCON=C1C[C@@H](O)[C@@H](O)[C@@H]2[C@@H]3C(=O)N(c4ccc(F)cc4F)C(=O)[C@@H]3CC[C@@H]12,0.476,-0.324,-0.497,-0.118 (inactive),0.601,-0.0599,0.628,0.806,0.926,1.04,0.15,-1.08,0.821,-0.343,0.0144,-0.169,-0.0553,-0.374,1,0.703
CON=Cc1ccc(C(=O)N2[C@H](c3ccc(C)cc3)[C@@H](C)CC[C@H]2C(=O)OC)cc1,0.365,-0.254,-0.541,0.224 (inactive),0.52,0.873,0.594,0.512,0.573,0.339,1.25,-1.33,-0.203,-0.129,-0.121,-0.0044,0.0684,-0.0503,-0.0018,0.449
COC(=O)[C@@H]1CC[C@@H](C)[C@H](c2ccc(Br)cc2)N1,0.644,-0.013,-0.0951,-0.203 (inactive),-0.0342,-0.0839,0.185,-0.155,0.133,0.987,-1.2,-0.198,0.445,-0.227,-0.0163,-0.136,-0.226,-0.247,-0.0359,-0.309
C#CCCCON=C1C[C@@H](O)[C@@H](O)[C@@H]2[C@@H]3C(=O)N(CCC(=O)OCC)C(=O)[C@@H]3CC[C@H]12,1,0.286,-0.491,-1.79 (inactive),0.628,0.814,0.542,1.16,0.389,-0.422,0.0844,0.283,0.387,1.16,0.221,-0.13,0.172,-0.253,0.544,0.401
O=C1OCCC=C1C(O)CCc1ccccc1 (stereo not given),0.11,-0.344,-0.293,-0.278 (inactive),0.248,0.216,0.386,0.527,0.586,0.62,-0.0602,-0.364,0.791,-0.818,-0.679,-0.0981,-0.13,0.0229,0.128,0.642
CCN1C(=O)[C@H]2[C@H]3[C@H](O)[C@H](O)CC(=NNC(=O)OCc4ccc(OC)cc4)[C@@H]3CC[C@H]2C1=O,-0.492,1.08,0.765,0.564 (inactive),-0.0766,0.269,-0.0752,0.0539,-0.808,0.242,-0.246,-0.193,-0.0843,-0.484,-0.732,-0.261,0.401,-0.272,-0.717,0.374
